In ChEMBL document CHEMBL3988442, “University of Dundee, Small-Polar-MMV Screening Library” (2021):
For some assays here: Potency and affinity values are given separately.

How the values were obtained:
Set-up in all cases: scale not given: direction of the effect not stated beside the values
[1] = target: Protein translocase subunit SecA (Escherichia coli (strain K12)) (UniProt P10408); assay: Assay to Identify E. coli SecA ATPase Inhibitors; type: functional; settings: 30 µM
[2] = target: T1, Ubiquitin-activating enzyme e1, putative (Leishmania donovani (strain BPK282A1)) (UniProt E9BSI1); assay: Leishmania donovani Ubiquitin Activating Enzyme (LdE1); type: functional; settings: 30 µM
T1 sequence (whole entry): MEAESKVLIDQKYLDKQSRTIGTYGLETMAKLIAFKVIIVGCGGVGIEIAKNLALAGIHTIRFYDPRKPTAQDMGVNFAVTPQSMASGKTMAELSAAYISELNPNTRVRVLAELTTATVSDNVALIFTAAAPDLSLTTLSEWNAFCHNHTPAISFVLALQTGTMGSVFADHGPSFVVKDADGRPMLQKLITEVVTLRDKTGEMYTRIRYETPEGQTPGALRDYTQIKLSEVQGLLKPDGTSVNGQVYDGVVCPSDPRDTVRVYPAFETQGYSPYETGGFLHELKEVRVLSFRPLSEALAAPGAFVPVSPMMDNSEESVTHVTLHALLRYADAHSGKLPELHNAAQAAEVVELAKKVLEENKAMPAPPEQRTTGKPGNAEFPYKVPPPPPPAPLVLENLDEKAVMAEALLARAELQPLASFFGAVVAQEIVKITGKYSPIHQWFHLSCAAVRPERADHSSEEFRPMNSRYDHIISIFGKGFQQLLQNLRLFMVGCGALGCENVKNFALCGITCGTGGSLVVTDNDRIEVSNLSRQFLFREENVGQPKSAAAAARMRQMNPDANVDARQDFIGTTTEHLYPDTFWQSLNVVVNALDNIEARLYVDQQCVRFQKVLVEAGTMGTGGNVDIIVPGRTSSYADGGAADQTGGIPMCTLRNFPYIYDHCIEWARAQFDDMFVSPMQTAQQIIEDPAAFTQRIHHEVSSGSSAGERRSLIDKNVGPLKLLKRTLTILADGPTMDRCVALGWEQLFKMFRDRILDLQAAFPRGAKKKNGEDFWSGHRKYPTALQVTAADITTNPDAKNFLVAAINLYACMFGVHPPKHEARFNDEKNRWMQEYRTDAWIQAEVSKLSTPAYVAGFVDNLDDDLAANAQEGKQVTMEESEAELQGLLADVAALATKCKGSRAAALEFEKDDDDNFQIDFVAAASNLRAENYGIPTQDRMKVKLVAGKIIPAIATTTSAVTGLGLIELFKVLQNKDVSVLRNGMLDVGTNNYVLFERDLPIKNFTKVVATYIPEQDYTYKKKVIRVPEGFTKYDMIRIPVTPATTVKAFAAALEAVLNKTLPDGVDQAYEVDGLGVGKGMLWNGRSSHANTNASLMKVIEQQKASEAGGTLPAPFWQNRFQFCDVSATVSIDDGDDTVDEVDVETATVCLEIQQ

[3] = target: AMP-activated protein kinase, AMPK (Homo sapiens) (UniProt P54646+O43741+P54619+Q9UGJ0+Q9Y478+Q13131+Q9UGI9); assay: AMP-dependent Kinase enzyme assay. An in vitro enzyme assay that detects ADP turnover that is directly proportional to AMPK activity. This uses naive AMPK that is activated during the assay with MK-8722; type: functional; settings: 30 µM
[4] = target: Sialic acid-binding Ig-like lectin 9 (Homo sapiens) (UniProt Q9Y336); assay: Hs-Siglec9 ALPHAscreen SOP 20170721; settings: 10 µM
Trypanosoma cruzi = assay: Trypanosoma cruzi phosphomannomutase and mannose-1-phosphate guanylyltransferase assay; type: functional; settings: 10 µM
[5] = target: T2, Arginase-2, mitochondrial (Homo sapiens) (UniProt P78540); assay: in vitro enzyme assay to detect the production of urea directly proportional to the activity of Arginase II; type: functional; settings: 33.3 µM; note: in the data most compounds retested in dose-response had high values
T2 sequence (whole entry): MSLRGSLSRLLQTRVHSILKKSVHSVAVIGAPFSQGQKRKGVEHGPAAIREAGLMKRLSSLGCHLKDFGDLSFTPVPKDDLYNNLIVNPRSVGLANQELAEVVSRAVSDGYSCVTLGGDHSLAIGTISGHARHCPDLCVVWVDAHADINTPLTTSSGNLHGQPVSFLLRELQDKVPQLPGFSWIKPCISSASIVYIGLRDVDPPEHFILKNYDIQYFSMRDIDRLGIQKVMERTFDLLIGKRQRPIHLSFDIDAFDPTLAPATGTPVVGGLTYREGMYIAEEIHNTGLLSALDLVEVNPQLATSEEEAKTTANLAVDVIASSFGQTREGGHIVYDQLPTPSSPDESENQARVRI

[6] = target: T3, Proteasome subunit beta (Trypanosoma cruzi) (UniProt O96673); assay: Trypanosoma cruzi proteasome chymotrypsin-like activity (TcProtChymo) assay.; note: in the data most compounds retested in dose-response had high values; type: functional; settings: 9.37 µM
T3 sequence (whole entry): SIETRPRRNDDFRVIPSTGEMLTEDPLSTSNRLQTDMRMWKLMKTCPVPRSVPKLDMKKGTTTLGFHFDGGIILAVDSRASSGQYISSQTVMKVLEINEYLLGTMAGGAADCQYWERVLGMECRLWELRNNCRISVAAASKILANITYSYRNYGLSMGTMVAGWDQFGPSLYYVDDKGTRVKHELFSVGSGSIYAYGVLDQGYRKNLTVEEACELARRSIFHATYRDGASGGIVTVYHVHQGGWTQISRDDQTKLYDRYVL

Homo sapiens = species on record: Homo sapiens; assay: To identify inhibition of the IFN signalling (Jak-Stat) pathway via expression of an eGFP reporter gene under the control of an IFN-stimulated response element (ISRE) containing MxA promoter.; type: functional; settings: 30 µM
[7] = target: T4, Tyrosyl-tRNA synthetase, putative (Trypanosoma cruzi (strain CL Brener)) (UniProt Q4DSP6); assay: Trypanosoma cruzi tyrosyl tRNA synthetase (TcYRS) _High Tyrosine SOP; type: functional; settings: 30 µM; note: in the data most compounds retested in dose-response had high values
T4 sequence (whole entry): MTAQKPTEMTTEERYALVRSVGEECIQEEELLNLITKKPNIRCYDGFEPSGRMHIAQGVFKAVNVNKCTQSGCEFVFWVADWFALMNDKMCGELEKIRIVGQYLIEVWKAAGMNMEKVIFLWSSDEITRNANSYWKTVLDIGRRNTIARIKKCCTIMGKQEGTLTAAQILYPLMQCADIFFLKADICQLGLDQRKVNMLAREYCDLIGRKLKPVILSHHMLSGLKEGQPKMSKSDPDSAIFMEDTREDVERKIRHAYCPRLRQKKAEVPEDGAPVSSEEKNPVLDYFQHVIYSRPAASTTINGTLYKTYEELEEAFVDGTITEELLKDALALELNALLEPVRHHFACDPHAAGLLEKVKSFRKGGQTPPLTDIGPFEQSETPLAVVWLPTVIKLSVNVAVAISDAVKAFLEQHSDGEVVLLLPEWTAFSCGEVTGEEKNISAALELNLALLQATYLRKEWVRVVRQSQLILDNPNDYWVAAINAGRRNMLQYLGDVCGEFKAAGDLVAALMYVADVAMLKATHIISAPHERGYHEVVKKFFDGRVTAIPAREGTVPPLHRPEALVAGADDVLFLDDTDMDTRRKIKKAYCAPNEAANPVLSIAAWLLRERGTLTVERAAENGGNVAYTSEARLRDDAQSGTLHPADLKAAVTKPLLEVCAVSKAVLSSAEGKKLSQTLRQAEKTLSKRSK

[8] = target: T4, Tyrosyl-tRNA synthetase, putative (Trypanosoma cruzi (strain CL Brener)); assay: Trypanosoma cruzi tyrosyl tRNA synthetase (TcYRS) SOP; type: functional; settings: 30 µM
[9] = target: Chromo domain-containing protein 1 (Saccharomyces cerevisiae (strain ATCC 204508 / S288c) (Baker's yeast)) (UniProt P32657); assay: ScCHD-1 Enzyme Inhibition Assay; type: functional; settings: 30 µM; note: in the data most compounds retested in dose-response had high values
Chromo domain-containing protein 1 (Saccharomyces cerevisiae (strain ATCC 204508 / S288c) (Baker's yeast)), sequence (P32657 whole entry, the tested form may be a part): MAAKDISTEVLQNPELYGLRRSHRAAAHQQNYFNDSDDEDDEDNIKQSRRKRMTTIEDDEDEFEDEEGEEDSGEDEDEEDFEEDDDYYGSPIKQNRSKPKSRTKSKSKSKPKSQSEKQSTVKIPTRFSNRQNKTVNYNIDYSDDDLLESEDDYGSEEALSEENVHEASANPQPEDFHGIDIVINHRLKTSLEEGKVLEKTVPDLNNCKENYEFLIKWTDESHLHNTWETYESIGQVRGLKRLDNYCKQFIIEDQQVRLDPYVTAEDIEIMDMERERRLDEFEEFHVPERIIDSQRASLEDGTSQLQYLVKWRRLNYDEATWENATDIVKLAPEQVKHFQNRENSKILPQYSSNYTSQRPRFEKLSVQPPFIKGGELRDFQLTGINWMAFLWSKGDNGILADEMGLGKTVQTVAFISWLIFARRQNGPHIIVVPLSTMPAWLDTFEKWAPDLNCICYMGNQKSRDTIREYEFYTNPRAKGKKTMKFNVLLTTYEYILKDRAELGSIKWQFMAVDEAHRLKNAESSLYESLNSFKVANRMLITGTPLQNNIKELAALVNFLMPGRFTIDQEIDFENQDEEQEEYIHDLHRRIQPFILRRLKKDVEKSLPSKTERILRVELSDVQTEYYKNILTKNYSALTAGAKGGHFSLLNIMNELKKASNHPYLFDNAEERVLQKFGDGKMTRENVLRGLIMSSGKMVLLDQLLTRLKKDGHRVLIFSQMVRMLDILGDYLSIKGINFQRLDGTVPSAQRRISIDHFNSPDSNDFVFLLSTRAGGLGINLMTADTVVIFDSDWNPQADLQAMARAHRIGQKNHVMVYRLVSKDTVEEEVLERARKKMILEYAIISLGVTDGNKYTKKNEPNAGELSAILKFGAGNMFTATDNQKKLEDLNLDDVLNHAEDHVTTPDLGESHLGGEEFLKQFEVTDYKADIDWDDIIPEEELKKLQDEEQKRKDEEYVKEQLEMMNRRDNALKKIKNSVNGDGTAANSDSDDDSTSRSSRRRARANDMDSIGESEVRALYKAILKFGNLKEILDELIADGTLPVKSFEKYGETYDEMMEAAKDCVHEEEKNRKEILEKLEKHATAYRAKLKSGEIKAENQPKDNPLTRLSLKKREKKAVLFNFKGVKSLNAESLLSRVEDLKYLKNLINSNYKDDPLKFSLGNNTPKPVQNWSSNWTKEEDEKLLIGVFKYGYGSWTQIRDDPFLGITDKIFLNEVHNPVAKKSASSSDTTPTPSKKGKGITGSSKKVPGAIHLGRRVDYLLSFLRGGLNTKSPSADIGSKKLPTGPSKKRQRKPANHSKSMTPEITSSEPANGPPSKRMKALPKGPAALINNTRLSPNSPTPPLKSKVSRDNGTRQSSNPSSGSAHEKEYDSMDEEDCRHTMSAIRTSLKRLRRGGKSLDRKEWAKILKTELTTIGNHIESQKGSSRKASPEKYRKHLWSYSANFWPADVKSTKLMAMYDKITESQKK

Sialic acid-binding Ig-like lectin 9 (Homo sapiens), sequence (Q9Y336 whole entry): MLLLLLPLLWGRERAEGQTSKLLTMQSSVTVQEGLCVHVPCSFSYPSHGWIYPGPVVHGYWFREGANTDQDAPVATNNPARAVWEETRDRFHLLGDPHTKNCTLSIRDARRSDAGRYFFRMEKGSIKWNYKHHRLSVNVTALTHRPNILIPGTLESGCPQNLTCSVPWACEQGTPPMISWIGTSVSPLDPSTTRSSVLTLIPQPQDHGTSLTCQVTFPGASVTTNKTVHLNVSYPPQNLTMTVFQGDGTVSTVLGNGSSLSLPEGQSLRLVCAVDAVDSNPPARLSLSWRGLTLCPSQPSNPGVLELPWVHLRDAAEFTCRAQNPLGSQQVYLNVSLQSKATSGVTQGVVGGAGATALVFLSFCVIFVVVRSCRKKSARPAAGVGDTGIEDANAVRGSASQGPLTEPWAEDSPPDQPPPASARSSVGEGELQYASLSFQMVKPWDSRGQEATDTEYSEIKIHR
Protein translocase subunit SecA (Escherichia coli (strain K12)), sequence (P10408 whole entry): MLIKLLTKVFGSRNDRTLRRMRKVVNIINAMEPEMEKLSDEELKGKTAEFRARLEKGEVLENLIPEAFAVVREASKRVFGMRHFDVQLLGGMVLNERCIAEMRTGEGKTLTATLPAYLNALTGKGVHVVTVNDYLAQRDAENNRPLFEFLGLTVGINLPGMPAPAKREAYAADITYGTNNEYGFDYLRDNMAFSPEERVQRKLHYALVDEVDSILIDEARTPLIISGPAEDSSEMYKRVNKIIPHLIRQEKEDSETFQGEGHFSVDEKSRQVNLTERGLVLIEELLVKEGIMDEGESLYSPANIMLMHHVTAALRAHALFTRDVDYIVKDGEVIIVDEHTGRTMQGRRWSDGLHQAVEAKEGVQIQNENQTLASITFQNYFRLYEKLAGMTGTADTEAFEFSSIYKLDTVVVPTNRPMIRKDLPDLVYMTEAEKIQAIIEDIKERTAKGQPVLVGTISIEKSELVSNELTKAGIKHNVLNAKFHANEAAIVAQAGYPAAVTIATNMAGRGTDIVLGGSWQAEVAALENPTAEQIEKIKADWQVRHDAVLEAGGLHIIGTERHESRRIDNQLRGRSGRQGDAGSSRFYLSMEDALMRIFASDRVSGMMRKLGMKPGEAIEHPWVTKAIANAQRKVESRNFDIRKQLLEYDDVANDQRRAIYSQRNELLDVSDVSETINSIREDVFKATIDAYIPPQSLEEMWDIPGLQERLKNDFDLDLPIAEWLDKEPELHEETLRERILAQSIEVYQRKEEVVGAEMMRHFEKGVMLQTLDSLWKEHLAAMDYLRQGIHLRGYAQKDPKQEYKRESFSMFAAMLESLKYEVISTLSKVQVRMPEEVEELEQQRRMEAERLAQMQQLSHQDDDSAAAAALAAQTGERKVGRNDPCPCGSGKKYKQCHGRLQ

Structure (SMILES)	Percent Effect [1]	Percent Effect [2]	Percent Effect [3]	Percent Effect [4]	Percent Effect (Trypanosoma cruzi)	Percent Effect [5]	Percent Effect [6]	Percent Effect (Homo sapiens)	Percent Effect [7]	Percent Effect [8]	Percent Effect [9]
CCc1nc(CN2CCN(C(=O)c3cnccn3)CC2)cs1	-2.42%	5.41%	-4.67%	12.2%	4.92%	-5.73%	15.3%	11.6%	1.98%	11%	-2.71%
CN(CCO)C(=O)c1coc(CN2CCN(c3ccccc3F)CC2)n1	-2.04%	13.3%	-1.48%	17.7%	-0.0974%	49.5%	20.2%	11.4%	6.01%	21%	97.1%
O=C(NCC1(N2CCOCC2)CCSC1)Nc1ccc(F)cc1 (configuration not stated)	0.856%	5.41%	-4.15%	1.34%	0.193%	-2.86%	17.9%	-10.2%	5.82%	9.76%	-1.18%
CNC(=O)[C@H]1C[C@@H]2CN(S(=O)(=O)c3ccccc3)C[C@@H]2N1C(C)=O	-5.14%	7.79%	3.54%	8.79%	8.95%	1.38%	8.32%	18.1%	5.38%	11.1%	1.18%
CCc1noc(C(C)N(C)CC(=O)Nc2c(C)cccc2C)n1 (configuration not stated)	1.06%	11%	6.59%	4.7%	4.31%	16.8%	8.7%	-3.6%	4.3%	15%	-7.1%
CC1(C)CN(C(=O)NCCc2ccn(-c3ccccc3)n2)CCO1	-4.22%	-2.6%	8.97%	11.9%	1.47%	4%	2.02%	8.51%	2.86%	7.06%	-12.9%
CCNC(=O)c1ncn2c1CN(C)S(=O)(=O)c1ccccc1-2	0.812%	2.74%	2.65%	7.01%	-2.58%	-2%	14%	11%	1.04%	6.17%	-0.402%
CSCC(=O)N1CCCN(c2ccccc2C)CC1	-7.55%	2.7%	-2.83%	-3.96%	-5.18%	-0.248%	1.8%	4.54%	1.07%	6.17%	-3.91%
Cc1cnn(C2CCCN(C(=O)CCCOc3cccc(F)c3)C2)c1 (configuration not stated)	-4.89%	-1.27%	42.4%	2.93%	0.513%	4.52%	0%	3.38%	-3.12%	-5.06%	-28.9%
O=C(c1ccncc1)N1C[C@@H]2CC[C@H](C1)N(C(=O)N1CCOCC1)C2	-0.807%	2.67%	-4.2%	3.79%	-4.38%	4.69%	15.5%	10.6%	6.01%	13.6%	-5.41%
Cn1cc(C2CCCN2Cc2csc(-c3ccsc3)n2)cn1 (configuration not stated)	-1.56%	-2.53%	-11.2%	3.12%	-7.46%	0.76%	3.36%	8.82%	-24.1%	3.8%	-2%
CCSCC(C)NCc1nncn1C1CCCCC1 (configuration not stated)	-0.842%	6.94%	-1.51%	-1.31%	2.23%	0.883%	16%	-2.28%	11.6%	20.5%	-4.13%
Cc1cc(CN2CCCC2c2c(C)nn(C)c2Cl)no1 (configuration not stated)	-2.25%	21.1%	-2.49%	-2.11%	3.46%	3.24%	13.4%	3.96%	10.3%	28.4%	-10.3%
Cc1ncc(CNC(=O)CCc2cccc(F)c2)c(C2CCCN2C)n1 (configuration not stated)	-7.92%	9.46%	-0.703%	1.74%	0.988%	-3.94%	5.15%	2.42%	2.15%	9.09%	-19.1%
COc1ccccc1C(=O)N1CC(Cc2nccc3ccn(C)c23)C1	-7.05%	17.6%	2.79%	6.36%	4.15%	-2.09%	6.4%	13.2%	6.45%	14.3%	-16.6%
Cc1nc(C)n(C2CCCN(C(=O)c3ccc(F)cc3F)C2)n1 (configuration not stated)	-3.45%	0%	0.572%	-0.68%	2.73%	24.6%	11.2%	-8.13%	9.9%	18.3%	-7.11%
CO[C@H]1CCN(Cc2cccc(C)n2)[C@@H]2CN(Cc3cccnc3)C[C@H]12	-4.37%	13.7%	-4.89%	7.4%	12.3%	-3.99%	15.5%	6.58%	5.21%	6.17%	-8.06%
CCCN1CCN(C(=O)c2cnccn2)[C@H]2CS(=O)(=O)C[C@H]21	-2.77%	2.7%	-5.74%	30.7%	3.86%	2.38%	2.93%	6.26%	4.76%	12.2%	-5.99%
COc1cccc(N2CCN(CC(O)c3cc(C)ccc3C)CC2)c1 (configuration not stated)	-1.87%	10.5%	-6.71%	-9.14%	-8.67%	2.37%	18.5%	-5.38%	7.45%	7.79%	-5.09%
COCC1CN(S(C)(=O)=O)Cc2ncn(CC3CC3)c21 (configuration not stated)	-4.92%	13.5%	-0.0233%	-3.08%	-5.38%	0.248%	14.2%	27.2%	4.3%	8.64%	-3.62%
c1cnc2c(c1)cc(C1CCOCC1)n2CCN1CCOCC1	-3.29%	14.9%	13.1%	-5.49%	0.79%	-1.62%	12.5%	4.82%	3.23%	11.7%	-12.6%
Cc1cc(C)n(CCCNC(=O)[C@@H](C)NC(=O)OC(C)(C)C)n1	-6.34%	7.89%	8.18%	0.0654%	7.5%	-4.73%	13.3%	5.91%	3.19%	10.4%	-1.9%
